Results: the supplement of paper PMC12532568
Counter-ions that a name gives are not always drawn.

Tested on: Danio rerio larvae Tg(actc1b:ZsGreen-LC3), 3 dpf
Test: LC3 puncta relative area vs vehicle, with NH4Cl (autophagic flux) (log2 fold change); higher = more autophagy
Conditions: 10 µM; treatment time 16 h; NH4Cl: + 100 mM, 4 h
Experimental: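 Transgenic Tg(actc1b:ZsGreen-map1lc3) zebrafish larvae (2 dpf) were treated for 16 h with Tocris library compounds at 10 µM (n = 12 larvae per compound). Skeletal-muscle LC3 puncta area relative to body area was measured by high-content confocal imaging before and after 4 h of 100 mM NH4Cl (autophagic flux), normalised to vehicle (DMSO), and reported as log2 fold change.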

Question: With `CCCCCCC[n+]1ccc(-c2cc[n+](CCCCCCC)cc2)cc1` [DHBP dibromide] as the compound, how does the “LC3 puncta (log2)” value read?
Answer: 0.343

Question: With `OC1CCCCC1N1CCC(c2ccccc2)CC1` (stereo not given) [(?)-Vesamicol hydrochloride] as the compound, how does the “LC3 puncta (log2)” value read?
Answer: 0.751

Question: How did the “LC3 puncta (log2)” value turn out when `COc1ccc(C(=O)N2CCCC2=O)cc1` [Aniracetam] was run?
Answer: 0.0699

Question: How did the “LC3 puncta (log2)” value turn out when `O=C(Cc1ccc(Cl)c(Cl)c1)N1CCCCC1CN1CCCC1` (stereo not given) was run?
Answer: 0.493

Question: `c1ccc2c(c1)OCC(C1=NCCN1)O2` (stereo not given) [Idazoxan hydrochloride] was tested. Which “LC3 puncta (log2)” value did it give?
Answer: 0.662

Question: With `CN(C(=O)Cc1ccccc1)C(CN1CCCC1)c1ccccc1` (stereo not given) [N-MPPP Hydrochloride] as the compound, how does the “LC3 puncta (log2)” value read?
Answer: 0.566

Question: With `CCCN(CCC)C1CCc2ccc(O)cc2C1` (stereo not given) [7-Hydroxy-DPAT hydrobromide] as the compound, how does the “LC3 puncta (log2)” value read?
Answer: 0.179

Question: `Oc1ccc2c3c1O[C@H]1c4c(c5ccccc5n4Cc4ccccc4)C[C@@]4(O)C(C2)N(CC2CC2)CC[C@]314` [N-Benzylnaltrindole hydrochloride] was tested. Which “LC3 puncta (log2)” value did it give?
Answer: 0.945

Question: With `NC(C(=O)O)c1nn[nH]n1` (racemic) [(RS)-(Tetrazol-5-yl)glycine] as the compound, how does the “LC3 puncta (log2)” value read?
Answer: 0.357

Question: `C=CCN1CC[C@]23c4c5ccc(O)c4O[C@H]2C(=O)CC[C@@]3(O)[C@H]1C5` [Naloxone hydrochloride] was tested. Which “LC3 puncta (log2)” value did it give?
Answer: 0.232

Question: `CC(=O)NCCc1c[nH]c2ccccc12` [N-Acetyltryptamine] was tested. Which “LC3 puncta (log2)” value did it give?
Answer: 0.0329

Question: Which “LC3 puncta (log2)” value does the source give for `Oc1ccc2c3c1O[C@H]1c4[nH]c5ccccc5c4C[C@@]4(O)[C@@H](C2)N(CC2CC2)CC[C@]314` [Naltrindole hydrochloride] here?
Answer: 0.551

Question: For `c1ccc2nc(N3CCNCC3)ccc2c1` [Quipazine dimaleate], which “LC3 puncta (log2)” value is on record?
Answer: 0.278

Question: With `C=C(C)[C@H]1CN[C@H](C(=O)O)[C@H]1CC(=O)O` [Kainic acid] as the compound, how does the “LC3 puncta (log2)” value read?
Answer: 0.23

Question: How did the “LC3 puncta (log2)” value turn out when `c1ccc2c(c1)[I+]c1ccccc1-2` [Diphenyleneiodonium chloride] was run?
Answer: 0.545

Question: For `CO[C@]12C[C@@H](COC(=O)c3cncc(Br)c3)CN(C)[C@@H]1Cc1cn(C)c3cccc2c13` [Nicergoline], which “LC3 puncta (log2)” value is on record?
Answer: 0.397

Question: How did the “LC3 puncta (log2)” value turn out when `Cc1[nH]c2ccc(O)cc2c1CCN` [2-Methyl-5-hydroxytryptamine hydrochloride] was run?
Answer: 0.337

Question: With `O=C(CCCN1CCC2(CC1)C(=O)N(Cc1cccc(F)c1)CN2c1ccccc1)c1ccc(F)cc1` [3'-Fluorobenzylspiperone maleate] as the compound, how does the “LC3 puncta (log2)” value read?
Answer: 1.38

Question: `CC(CN)CC(=O)O` (stereo not given) [3-Methyl-GABA] was tested. Which “LC3 puncta (log2)” value did it give?
Answer: 0.425

Question: Which “LC3 puncta (log2)” value does the source give for `Cc1onc(O)c1CC(N)C(=O)O` (racemic) here?
Answer: 0.2

Question: `CCCN(CCC)C1CCc2cccc(O)c2C1` (stereo not given) [8-Hydroxy-DPAT hydrobromide] was tested. Which “LC3 puncta (log2)” value did it give?
Answer: 0.325

Question: How did the “LC3 puncta (log2)” value turn out when `CC(C)[C@@]1(NC(=O)[C@@H]2C[C@@H]3c4cccc5[nH]cc(c45)C[C@H]3N(C)C2)O[C@@]2(O)[C@@H]3CCCN3C(=O)[C@H](Cc3ccccc3)N2C1=O` [Dihydroergocristine mesylate] was run?
Answer: 0.198

Question: With `N=C(N)NN` [Aminoguanidine hydrochloride] as the compound, how does the “LC3 puncta (log2)” value read?
Answer: 0.662

Question: For `O=C(O)Cc1cccnc1C(=O)O` [Homoquinolinic acid], which “LC3 puncta (log2)” value is on record?
Answer: 0.499

Question: For `COC(=O)[C@@H](N)CCCNC(=N)N[N+](=O)[O-]` [L-NAME hydrochloride], which “LC3 puncta (log2)” value is on record?
Answer: 0.657

Question: With `Cc1cc(C)cc(C(=O)OC2C[C@H]3CC[C@@H](C2)N3C)c1` (stereo not given in full) [Tropanyl-3,5-dimethylbenzoate] as the compound, how does the “LC3 puncta (log2)” value read?
Answer: 0.418

Question: How did the “LC3 puncta (log2)” value turn out when `CC(N)Cc1cnc[nH]1` (stereo not given) was run?
Answer: 0.293

Question: `c1ccc(CC(c2ccccc2)N2CCCCC2)cc1` (stereo not given) [(?)-1-(1,2-Diphenylethyl)piperidine maleate] was tested. Which “LC3 puncta (log2)” value did it give?
Answer: 0.216

Question: How did the “LC3 puncta (log2)” value turn out when `Clc1cccc(SC2CCNCC2)n1` [Anpirtoline hydrochloride] was run?
Answer: 0.148

Question: Which “LC3 puncta (log2)” value does the source give for `O=C(O)/C=C/CO` [trans-4-Hydroxycrotonic acid] here?
Answer: 0.0547

Question: How did the “LC3 puncta (log2)” value turn out when `Cc1ccc(C[N+](C)(C)C)o1` [5-Methylfurmethiodide] was run?
Answer: 0.316

Question: How did the “LC3 puncta (log2)” value turn out when `CS(=O)(=O)Nc1ccc(Cc2noc(-c3ccc4[nH]cc(CCN)c4c3)n2)cc1` was run?
Answer: 0.382

Question: How did the “LC3 puncta (log2)” value turn out when `c1ccc2sc(C3(N4CCCCC4)CCCCC3)cc2c1` [BTCP maleate] was run?
Answer: 0.575

Question: `O=C1NCN(c2ccccc2)C12CCN(CC1COc3ccccc3O1)CC2` (stereo not given) [Spiroxatrine] was tested. Which “LC3 puncta (log2)” value did it give?
Answer: 0.649

Question: For `Fc1ccc(C(OCCN2CCN(C/C=C/c3ccccc3)CC2)c2ccc(F)cc2)cc1`, which “LC3 puncta (log2)” value is on record?
Answer: 0.995

Question: For `CCCN(C/C=C/I)C1CCc2ccc(O)cc2C1` (stereo not given) [7-Hydroxy-PIPAT maleate], which “LC3 puncta (log2)” value is on record?
Answer: 0.264

Question: How did the “LC3 puncta (log2)” value turn out when `C=CCN1C[C@H](C)N([C@H](c2ccc(C(=O)N(CC)CC)cc2)c2cccc(OC)c2)C[C@H]1C` was run?
Answer: 0.846

Question: With `CN(C(=O)Cc1ccc(Cl)c(Cl)c1)[C@H](CN1CCCC1)c1ccccc1` [ICI 199,441 hydrochloride] as the compound, how does the “LC3 puncta (log2)” value read?
Answer: 0.486

Question: With `S=C(NC1CCCCC1)N1CCC(c2cnc[nH]2)CC1` [Thioperamide] as the compound, how does the “LC3 puncta (log2)” value read?
Answer: 0.48

Question: With `Cc1onc(O)c1C[C@H](N)C(=O)O` as the compound, how does the “LC3 puncta (log2)” value read?
Answer: 0.29
